From PubChem BioAssay
Most compounds without a hit are left out; they make up all but 12% or so of the library.
BAZ2B inh – inhibitors of human BAZ2B bromodomain; AlphaScreen BAZ2B-H3K14Ac peptide displacement; Potency, µM (top dose mostly 114 µM), for the others: at the top dose activity change, negative = inhibition, most hits filed as inhibitors; 360,000 compounds, 4.4% hits; AID 504333; also: % is scaled to controls: 0 for no effect and ±100 for the full control effect; nearly all actives have a fitted effect of over 60% in size
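In this displacement format the biotinylated H3(5-23) peptide acetylated at Lys14 serves as ligand at 50 nM, with BAZ2B at 50 nM in PBS pH 7.4 containing 0.01% Tween-20. Donor and acceptor beads are 10 ug/mL final.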
Sfp PPTase inh – inhibitors of Bacillus subtilis Sfp phosphopantetheinyl transferase; Biochemical Sfp PPTase activity, qHTS; Potency, µM, inactives show largest response in the series, negative = inhibition, hits mostly inhibitors; 310,000 compounds, 3.5% hits; AID 1490;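 also: the enzyme is Sfp with the accession as filed and its product quenches rhodamine fluorescence; 0% = enzyme reaction without inhibitor and -100% = no enzyme wells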
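Fluorescence-quenching assay with 15 nM Sfp, 5 uM rhodamine-CoA and 12.5 uM BHQ-2-labelled ybbR peptide in pH 7.6 Hepes/MgCl2 buffer. Enzyme was pre-incubated with compound for 15 min at room temperature. Rate was taken from the 30-min fluorescence change (525/598 nm).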
PLK1 PBD inh – PLK1 (human) polo-box domain binding inhibition; P53350; Plk1 PBD binding of FITC phosphopeptide, fluorescence polarization; Potency, µM, for the others: max response, negative = inhibition, usual class: inhibitors; 360,000 compounds, 2.8% hits; also: series mostly up to about 57 µM; % is scaled to controls: 0 for no effect and ±100 for the full control effect; nearly all actives have a fitted effect of over 65% in size
JMJD2A Tudor inh – JMJD2A Tudor domain (human) inhibition; O75164; AlphaScreen JMJD2A-Tudor / H3K4me3 peptide binding; Potency, µM (titrated, usually from 114 µM), inactives show at the top dose activity change, negative = inhibition, most hits filed as inhibitors; 390,000 compounds, 4.4% hits; AID 504339; also: % is scaled to controls: 0 for no effect and ±100 for the full control effect; nearly all actives have a fitted effect of over 50% in size
HP1b binding inh – HP1-beta chromodomain-methylated histone interaction inhibition | P83916 | AlphaScreen HP1-beta / biotin-H3K9me3 peptide binding | Potency, µM (top dose mostly 114 µM), for inactives: at the highest dose activity change, negative = inhibition, hits mostly inhibitors | 390,000 compounds, 0.56% hits; also: nearly all actives have a fitted effect of over 70% in size
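Compound inhibition of the preformed complex between 50 nM HP1-beta and 50 nM biotinylated H3K9me3 peptide was read by AlphaScreen. Buffer was PBS pH 7.4 with 0.01% Tween-20. Incubations ran 30 min at room temperature, with 10 ug/mL donor/acceptor beads.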
G9a block – inhibitors of human histone lysine methyltransferase G9a; Q96KQ7; G9a H3K9 monomethylation, AlphaScreen, 2 h; Potency, µM (doses to about 102 µM), without a hit: at the top dose activity, negative = inhibition, hits mostly inhibitors; 350,000 compounds, 8.8% hits; AID 504332; also: % is scaled to controls: 0 for no effect and ±100 for the full control effect; nearly all actives have a fitted effect of over 75% in size
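Methyltransferase reactions run at room temperature for 2 h (20 nM enzyme, 500 nM biotin-H3K9 peptide, 20 uM SAM) after a 15 min compound preincubation; product detected by AlphaScreen beads and anti-H3K9me1 antibody.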
* marks the source's active call; other numbers are inactive results; [ ] = dose if it differs, or a comment. Calls follow the shape of the dose curve; as a rule, active = well fitted curve in the direction sought with a large enough effect; inconclusive = small, poorly fitted or top-dose-only effect, or another doubt; inactive = no such curve, though single readings can be large; an effect the other way counts as inactive or inconclusive. Potency is read from the fitted curve at half-maximal effect.

Screening Cc1ccc(C(C)C)c(OCCNC(=S)Nc2cccc3ccccc23)c1 returned BAZ2B inh -14%, Sfp PPTase inh 8%, PLK1 PBD inh 4%, JMJD2A Tudor inh -24%, HP1b binding inh 13% and G9a block 22%[12.7 µM].
CNc1oc(Cc2cccc3ccccc23)nc1C#N was read as BAZ2B inh inconclusive, Sfp PPTase inh 9%, PLK1 PBD inh -4%, JMJD2A Tudor inh -29%, HP1b binding inh 1% and G9a block inconclusive.
Cc1cc(O)ccc1Nc1nc(-c2cccnc2)cs1 was read as BAZ2B inh inconclusive, Sfp PPTase inh 3%, PLK1 PBD inh -2%, JMJD2A Tudor inh -18% and HP1b binding inh 3%.
`COc1ccc(NC(=S)N(CCc2c(C)[nH]c3ccc(C)cc23)Cc2cccs2)cc1` gave BAZ2B inh inconclusive, Sfp PPTase inh 0%, PLK1 PBD inh -1%, JMJD2A Tudor inh inconclusive, HP1b binding inh 11% and G9a block 50µM*.
`COC(=O)CNC(=O)CCC(=O)N1CCN(C(c2ccccc2)c2ccccc2)CC1` gave BAZ2B inh -17%, Sfp PPTase inh 12%, PLK1 PBD inh -16%, JMJD2A Tudor inh -4%, HP1b binding inh 50% and G9a block 1%.
`Cc1nc(C)c(CC(=O)N2CCc3c([nH]c4ccccc34)C2c2ccccn2)s1` (centres undefined) gave BAZ2B inh inconclusive, Sfp PPTase inh -9%, PLK1 PBD inh -11%, JMJD2A Tudor inh -35% and HP1b binding inh 0%.
Screening COc1ccc(NC(=O)NNC(=O)c2ccc3ccccc3c2)cc1OC returned BAZ2B inh -15%, Sfp PPTase inh 8%, PLK1 PBD inh -6%, JMJD2A Tudor inh -14%, HP1b binding inh 17% and G9a block -11%.
`COc1ccc(NS(=O)(=O)c2ccc3[nH]c4c(c3c2)CCCCCC4)cc1` gave BAZ2B inh -2%, JMJD2A Tudor inh -5%, HP1b binding inh 23%[57 µM] and G9a block -49%[59 µM].
Screening Cc1cccc(OCC(=O)Nc2nnc(-c3ccco3)s2)c1 returned BAZ2B inh -32%, Sfp PPTase inh -9%, PLK1 PBD inh -14%, JMJD2A Tudor inh -3%, HP1b binding inh 35% and G9a block 50µM*.
Cc1ccc(N2CCN(C(CCc3ccccc3)C(=O)Nc3c(C)cccc3C)CC2)cc1 (centres undefined) was read as PLK1 PBD inh -9%.
Cc1cc(C)cc(Cn2cc(CN3CC(N4CCN(C)CC4)CS3(=O)=O)nn2)c1 (centres undefined) was read as PLK1 PBD inh -13%.
`CC(C)=CCc1c(O)cc(O)c2c(=O)c3c(CC=C(C)C)c(O)ccc3oc12` gave PLK1 PBD inh -14%, JMJD2A Tudor inh 56µM* and HP1b binding inh -23%.
N#C/C(=C\c1ccco1)C(=O)Nc1cccc2ncccc12 was read as BAZ2B inh 4%, Sfp PPTase inh 18%, PLK1 PBD inh -2%, JMJD2A Tudor inh -19%, HP1b binding inh 32% and G9a block 50µM*.
For CCc1cc(C(=O)N/N=C/c2ccc(O)cc2O)c2ccccc2n1 the results were BAZ2B inh 45µM*, Sfp PPTase inh 23%, PLK1 PBD inh 2%, JMJD2A Tudor inh 79µM*, HP1b binding inh 35% and G9a block 13%.
For COc1ccc(/C=N/NC(=O)c2cccnc2)cc1CN1CCOCC1 the results were BAZ2B inh 1%, Sfp PPTase inh 7%, PLK1 PBD inh 1%, JMJD2A Tudor inh 6% and HP1b binding inh 35%.
O=S(=O)(c1ccccc1)N1CCN(S(=O)(=O)c2ccc(F)cc2)CC1 was read as BAZ2B inh 2%, Sfp PPTase inh 5%, PLK1 PBD inh -11%, JMJD2A Tudor inh -8%, HP1b binding inh 18% and G9a block 26%[0.501 µM].
